Compounds without any hit were thinned out: in the full panel of roughly 83,000, 20% have a hit.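 Plates (96-well) were seeded with cells, treated with compound at one concentration, and incubated for 48 hours before percent growth was determined.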 Unmarked numbers belong to inactive results. The source made the active and inactive calls. How the source made its calls: active means growth percent below 10; inactive means the rest.

Holding throughout (experiment): NCI-60 one-dose screen, 48 h (100 = growth as untreated, 0 = no growth, -100 = all killed)
One test deals with HCT-15 colon. As to conditions: 10 µM unless noted.
The next test concerns HT29 colon. The following applies: 10 µM unless noted.
The next test relates to SNB-75 CNS. The following applies: 10 µM unless noted.
The test system of the next test is SNB-19 CNS. The following applies: 10 µM unless noted.
The next test has as its system U251 CNS. The following applies: 10 µM unless noted.
In the next test the test system is PC-3 prostate. The following applies: 10 µM unless noted.
A further test has as its system SK-MEL-5 melanoma. As to conditions: 10 µM unless noted.
A further test has as its system UACC-62 melanoma. The following applies: 10 µM unless noted.
A further test relates to LOX IMVI melanoma. The following applies: 10 µM.
In the next test the test system is SK-MEL-28 melanoma. The following applies: 10 µM unless noted.
The next test has as its system SK-MEL-2 melanoma. The following applies: 10 µM unless noted.
The subject of the next test is EKVX NSCLC. As to conditions: 10 µM unless noted.
The subject of another test is SN12C renal. The following applies: 10 µM unless noted.
In the next test the test system is UO-31 renal. The following applies: 10 µM unless noted.
The next test relates to TK-10 renal. As to conditions: 10 µM unless noted.
In another test the test system is A498 renal. As to conditions: 10 µM unless noted.
Another test concerns CCRF-CEM leukemia. The following applies: 10 µM unless noted.
The subject of a further test is MOLT-4 leukemia. The following applies: 10 µM unless noted.
A further test has as its system ACHN renal. As to conditions: 10 µM unless noted.
The subject of a further test is CAKI-1 renal. As to conditions: 10 µM unless noted.

As for `COC1OC(COC(C)=O)C(OC(C)=O)C(OC(C)=O)C1OC(C)=O` (stereo unspecified), the growth with HCT-15 colon was 97.2%; in the test with HT29 colon, 95.5%; in the test with SNB-75 CNS, 95.7%; with SNB-19 CNS, 102%; in the test with U251 CNS, 102%; in the test on PC-3 prostate, 87.2%. Moreover, the growth in the test with SK-MEL-5 melanoma is 117%; in the test with UACC-62 melanoma, 86.5%; in the test with LOX IMVI melanoma, 98.5%; in the test on SK-MEL-28 melanoma it was 94.2%; with SK-MEL-2 melanoma, 101%; in the test on EKVX NSCLC, 93%. Besides, the growth with SN12C renal was 101%; with UO-31 renal it was 99.3%; in the test on TK-10 renal it was 104%; in the test with A498 renal it was 88.8%; in the test with CCRF-CEM leukemia it was 95.9%; in the test with MOLT-4 leukemia, 96.3%.

As to `Cc1[nH]c(=S)[nH]c(=O)c1C`, the growth is 99.4% in the test on HCT-15 colon; 104% with HT29 colon; 93.4% in the test on SNB-75 CNS; 103% in the test on SNB-19 CNS; 92.4% in the test with U251 CNS; 102% with PC-3 prostate. Besides, the growth with SK-MEL-5 melanoma was 100%; with UACC-62 melanoma, 105%; in the test with LOX IMVI melanoma, 104%; in the test with SK-MEL-28 melanoma, 110%; in the test on SK-MEL-2 melanoma, 107%; in the test with EKVX NSCLC it was 109%. For the same compound, the growth was 106% in the test on SN12C renal; 96.4% in the test on UO-31 renal; 96.6% in the test on ACHN renal; 103% with CAKI-1 renal; 110% in the test on A498 renal; 96.9% in the test on CCRF-CEM leukemia. In addition, the growth in the test with MOLT-4 leukemia was 89.3%.

`Cc1cc2c3ccc(C)[n+](C)c3ccc2n1C`: the growth in the test with HCT-15 colon is 104%; with HT29 colon it was 39.9%; with SNB-75 CNS it was 67.6%; in the test with SNB-19 CNS, 30.6%; in the test on U251 CNS it was 12.4%; with PC-3 prostate it was 8.69% (active). The growth with SK-MEL-5 melanoma is 48.2%; with UACC-62 melanoma it was 78.9%; in the test on LOX IMVI melanoma, 43.9%; in the test on SK-MEL-28 melanoma, 86%; in the test on SK-MEL-2 melanoma, 92.4%; in the test with EKVX NSCLC, 20%. Moreover, the growth in the test with SN12C renal was 22.4%; with UO-31 renal, 27.1%; with TK-10 renal, 65.6%; in the test with CAKI-1 renal it was 58.1%; in the test on CCRF-CEM leukemia, 36.7%; in the test on MOLT-4 leukemia, 25.2%.

As to `CCOP(=O)(OCC)/C(=C\N1C(=O)CC(=O)NC1=S)C(=O)OC`, the growth in the test on HCT-15 colon is 102%; with HT29 colon, 111%; in the test with SNB-75 CNS it was 90.2%; in the test with SNB-19 CNS, 98.6%; in the test on U251 CNS, 94.7%; in the test on PC-3 prostate, 97.8%. For the same compound, the growth with SK-MEL-5 melanoma is 99%; with UACC-62 melanoma it was 98.6%; in the test on LOX IMVI melanoma, 98.6%; with SK-MEL-28 melanoma it was 107%; with SK-MEL-2 melanoma it was 118%; in the test on EKVX NSCLC, 98.9%. The growth with SN12C renal was 101%; with UO-31 renal, 90%; with ACHN renal, 99.5%; in the test on CAKI-1 renal, 97.4%; in the test with A498 renal it was 87.7%; in the test with CCRF-CEM leukemia, 103%. For the same compound, the growth in the test on MOLT-4 leukemia was 100%.

Consider `CCCCc1ccc2nc(NC(=O)OC)[nH]c2c1`, for which the growth in the test on HCT-15 colon is 7.85% (active); in the test with HT29 colon it was 12.2%; in the test with SNB-75 CNS, 65.1%; with SNB-19 CNS it was 14.7%; in the test with U251 CNS, 22.2%; in the test with PC-3 prostate, 22.5%. Also, the growth in the test on SK-MEL-5 melanoma is -49.2% (active); with UACC-62 melanoma, 41%; in the test on LOX IMVI melanoma it was 25.2%; in the test on SK-MEL-28 melanoma, 58.8%; in the test on SK-MEL-2 melanoma it was 44.4%; in the test with EKVX NSCLC, 60.3%. Further, the growth was 34.5% in the test with SN12C renal; 36.1% in the test on UO-31 renal; 39.2% in the test with ACHN renal; 19.5% in the test with CAKI-1 renal; -5.63% (active) with A498 renal; -15.5% (active) in the test on CCRF-CEM leukemia. Further, the growth in the test on MOLT-4 leukemia is -18.9% (active).

On to `O=C1C=C(c2ccccc2)C(O)(c2ccccc2)C1` (stereo unspecified), for which the growth was 132% with HCT-15 colon; 97.8% in the test on HT29 colon; 77.6% in the test with SNB-75 CNS; 135% in the test with SNB-19 CNS; 106% in the test with U251 CNS; 92.8% with PC-3 prostate. Further, the growth in the test with SK-MEL-5 melanoma is 106%; in the test on UACC-62 melanoma, 92.3%; in the test on LOX IMVI melanoma, 93.6%; in the test on SK-MEL-28 melanoma it was 108%; in the test on SK-MEL-2 melanoma it was 103%; in the test with EKVX NSCLC it was 89.8%. In addition, the growth is 99.7% with SN12C renal; 83.5% with UO-31 renal; 89.9% in the test with CAKI-1 renal; 105% in the test with A498 renal; 100% in the test on CCRF-CEM leukemia; 95.4% with MOLT-4 leukemia.

With `CCNC(=O)OCCc1c2ccccc2nc2ccccc12`, the growth was 104% in the test on HCT-15 colon; 103% in the test on HT29 colon; 81.3% in the test with SNB-75 CNS; 111% in the test on SNB-19 CNS; 97% in the test on U251 CNS; 43.9% in the test with PC-3 prostate. Moreover, the growth in the test with SK-MEL-5 melanoma was 104%; in the test on UACC-62 melanoma, 99.1%; with LOX IMVI melanoma, 88.4%; in the test on SK-MEL-28 melanoma, 97.7%; with SK-MEL-2 melanoma, 111%; in the test on EKVX NSCLC, 115%. In addition, the growth in the test with SN12C renal is 119%; in the test with UO-31 renal, 92.2%; in the test with ACHN renal, 94.1%; in the test with CAKI-1 renal, 121%; in the test with A498 renal, 111%; in the test on CCRF-CEM leukemia, 73.7%. Besides, the growth in the test with MOLT-4 leukemia was 76.4%.

For the compound `COc1ccc(C(=O)/C(=N/Nc2ccccc2)c2ccc(OC)cc2)cc1`, the growth is 76.1% in the test on HCT-15 colon; 80.5% in the test with HT29 colon; 97.1% in the test with SNB-75 CNS; 100% with SNB-19 CNS; 92.4% in the test with U251 CNS; 78.2% with PC-3 prostate. For the same compound, the growth in the test with SK-MEL-5 melanoma was 98.1%; in the test on UACC-62 melanoma it was 79.2%; in the test on LOX IMVI melanoma, 92.1%; in the test with SK-MEL-28 melanoma it was 111%; with SK-MEL-2 melanoma, 96.2%; with EKVX NSCLC, 91.7%. For the same compound, the growth is 91.5% in the test with SN12C renal; 71.4% in the test with UO-31 renal; 112% in the test with TK-10 renal; 96.1% in the test with ACHN renal; 85% in the test on MOLT-4 leukemia.

Regarding `C/C(O)=C(/C=N\C(=S)Nc1ccc(S(=O)(=O)Nc2nccs2)cc1)C(=O)Nc1ccccc1C`, the growth in the test with HCT-15 colon is 102%; with HT29 colon it was 116%; in the test on SNB-75 CNS, 89%; with SNB-19 CNS, 92.7%; in the test on U251 CNS, 84%; in the test on PC-3 prostate it was 84.9%. Also, the growth is 93% in the test with SK-MEL-5 melanoma; 81.8% with UACC-62 melanoma; 92% with LOX IMVI melanoma; 110% in the test with SK-MEL-28 melanoma; 115% in the test with SK-MEL-2 melanoma; 101% in the test on EKVX NSCLC. Further, the growth in the test on UO-31 renal is 93.2%; in the test with TK-10 renal, 111%; in the test with ACHN renal, 99.9%; with CAKI-1 renal, 91.9%; in the test on A498 renal it was 60.5%; in the test with CCRF-CEM leukemia it was 87.4%. In the test with MOLT-4 leukemia, the growth is 83.7%.

The record behind these values is PubChem BioAssay (NCI).
